This is part of a sample that, as a whole, favours compounds with a hit. Of some 83,000 tested, about 20% had one in any assay.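 Testing used 96-well plates and a 48-hour single-concentration exposure. Example: -40 means 40% of the starting cells died.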 Calls of active or inactive are those of the source. The calls were made as follows: active = growth percent below 10; inactive = the rest.
Legend:
Assay in all cases: NCI-60 one-dose screen, 48 h (100 = growth as untreated, 0 = no growth, -100 = all killed)
Details in all cases: 10 µM unless noted
NCI-H23 lung = system: NCI-H23 lung
NCI-H226 lung = system: NCI-H226 lung
NCI-H322M lung = system: NCI-H322M lung
HOP-62 NSCLC = system: HOP-62 NSCLC
NCI-H460 lung = system: NCI-H460 lung
HOP-92 NSCLC = system: HOP-92 NSCLC
786-0 renal = system: 786-0 renal
COLO 205 colon = system: COLO 205 colon
DU-145 prostate = system: DU-145 prostate
K-562 leukemia = system: K-562 leukemia
MALME-3M melanoma = system: MALME-3M melanoma
MDA-MB-231 breast = system: MDA-MB-231 breast
RXF 393 renal = system: RXF 393 renal
SF-268 CNS = system: SF-268 CNS
SF-295 CNS = system: SF-295 CNS
UACC-257 melanoma = system: UACC-257 melanoma
M14 melanoma = system: M14 melanoma
A549/ATCC NSCLC = system: A549/ATCC NSCLC
SF-539 CNS = system: SF-539 CNS

Measured: growth

COC(=O)[C@H](Cc1cn(C)cn1)NC(=O)[C@@H](NC(=O)Nc1cc(C(F)(F)F)cc(C(F)(F)F)c1)C(C)C
active: NCI-H23 lung -77.2% [100 µM] | NCI-H226 lung -52.3% [100 µM] | NCI-H322M lung -90.4% [100 µM] | HOP-62 NSCLC -98.6% [100 µM] | NCI-H460 lung -45.9% [100 µM] | HOP-92 NSCLC -96.6% [100 µM] | 786-0 renal -90.6% [100 µM] | COLO 205 colon -94.4% [100 µM] | DU-145 prostate -97.1% [100 µM] | K-562 leukemia -53.5% [100 µM] | MALME-3M melanoma -90.5% [100 µM] | MDA-MB-231 breast -90.2% [100 µM] | RXF 393 renal -83.3% [100 µM] | SF-268 CNS -89.4% [100 µM] | SF-295 CNS -91% [100 µM] | UACC-257 melanoma -95.9% [100 µM] | M14 melanoma -92.8% [100 µM]

O=C(CC1Sc2ccccc2NC1=O)NNc1cccc(Cl)c1Cl (configuration not stated)
inactive: NCI-H23 lung 77% | NCI-H226 lung 73.9% | NCI-H322M lung 73.5% | HOP-62 NSCLC 84.6% | NCI-H460 lung 66.2% | A549/ATCC NSCLC 92.3% | 786-0 renal 95.3% | COLO 205 colon 82.2% | DU-145 prostate 108% | K-562 leukemia 89.1% | MALME-3M melanoma 54.6% | MDA-MB-231 breast 83.5% | RXF 393 renal 97.6% | SF-268 CNS 91.4% | SF-295 CNS 92.4% | SF-539 CNS 67.3% | UACC-257 melanoma 99.1% | M14 melanoma 112%

Cc1cn(C(C=O)OC(C=O)CO)c(=O)[nH]c1=O (configuration not stated)
inactive: NCI-H23 lung 107% | NCI-H226 lung 105% | NCI-H322M lung 106% | HOP-62 NSCLC 102% | NCI-H460 lung 105% | HOP-92 NSCLC 104% | 786-0 renal 107% | COLO 205 colon 109% | DU-145 prostate 108% | K-562 leukemia 104% | MALME-3M melanoma 98.8% | MDA-MB-231 breast 108% | SF-268 CNS 113% | SF-295 CNS 102% | SF-539 CNS 104% | UACC-257 melanoma 88% | M14 melanoma 108%

CCc1nn2c(-c3ccc(Cl)cc3C)c(-c3cc(OC)c(OC)c(OC)c3)nc2s1
inactive: NCI-H23 lung 88.9% | NCI-H226 lung 87% | NCI-H322M lung 69.7% | HOP-62 NSCLC 84.7% | NCI-H460 lung 84.8% | HOP-92 NSCLC 58.1% | 786-0 renal 72.9% | COLO 205 colon 81.2% | DU-145 prostate 91.7% | K-562 leukemia 78.4% | MALME-3M melanoma 68% | MDA-MB-231 breast 73.8% | RXF 393 renal 85.2% | SF-268 CNS 93.4% | SF-295 CNS 95.3% | SF-539 CNS 92.6% | UACC-257 melanoma 103% | M14 melanoma 76.7%

COc1ccc2c(c1)CC/C(=C\c1ccc(OCC(=O)Nc3nc4ccccc4s3)cc1)C2=O
inactive: NCI-H23 lung 79.5% | NCI-H226 lung 90.4% | NCI-H322M lung 98.6% | HOP-62 NSCLC 83.2% | NCI-H460 lung 113% | HOP-92 NSCLC 61.1% | 786-0 renal 92.3% | COLO 205 colon 122% | K-562 leukemia 84.7% | MALME-3M melanoma 92.5% | MDA-MB-231 breast 82.5% | SF-268 CNS 89.6% | SF-295 CNS 95% | SF-539 CNS 73.7% | UACC-257 melanoma 96.5% | M14 melanoma 89%

COc1cc(/C(Cl)=C/C=C/C(=O)c2c(C)[n+]([O-])c3ccc(Cl)cc3[n+]2[O-])cc(OC)c1OC
inactive: NCI-H23 lung 63.7% | NCI-H226 lung 54.3% | NCI-H322M lung 96.3% | NCI-H460 lung 56.6% | HOP-92 NSCLC 68.8% | 786-0 renal 35.1% | DU-145 prostate 67.8% | K-562 leukemia 13.3% | MALME-3M melanoma 65.7% | MDA-MB-231 breast 30.1% | RXF 393 renal 47.9% | SF-295 CNS 36.4% | SF-539 CNS 24.3% | M14 melanoma 43.4%
active: HOP-62 NSCLC 7.24% | COLO 205 colon -14.8% | SF-268 CNS -20.1%

CCCCCN1C(=O)CCC1=O
inactive: NCI-H23 lung 110% | NCI-H226 lung 101% | NCI-H322M lung 110% | HOP-62 NSCLC 92.9% | NCI-H460 lung 120% | HOP-92 NSCLC 79.3% | 786-0 renal 111% | COLO 205 colon 99.4% | DU-145 prostate 101% | K-562 leukemia 114% | MALME-3M melanoma 90.3% | MDA-MB-231 breast 109% | RXF 393 renal 122% | SF-268 CNS 93.3% | SF-295 CNS 101% | SF-539 CNS 102% | UACC-257 melanoma 99.4% | M14 melanoma 107%

COc1ccc(CNC(=O)c2c(C)n([O-])c3ccccc3[n+]2=O)cc1
inactive: NCI-H23 lung 93.8% | NCI-H226 lung 102% | NCI-H322M lung 144% | HOP-62 NSCLC 94.3% | NCI-H460 lung 112% | HOP-92 NSCLC 82.6% | 786-0 renal 101% | COLO 205 colon 122% | K-562 leukemia 94.9% | MALME-3M melanoma 153% | MDA-MB-231 breast 103% | SF-268 CNS 99.7% | SF-295 CNS 111% | SF-539 CNS 112% | UACC-257 melanoma 90.4% | M14 melanoma 104%
